KDM5B inh: blocks human KDM5B histone demethylase activity; Q9UGL1; Potency, µM (top dose mostly 57.7 µM), most hits filed as inhibitors; AID 1347165; KDM5B demethylase, FDH-coupled NADH fluorescence (FDH is formaldehyde dehydrogenase); actives 2.6% (n = 220,000); active = well fitted inhibition curve with a large enough effect; note: 0% is about no effect; nearly all actives have a fitted effect of over 70% in size
Target sequence (Q9UGL1 whole entry, looked up): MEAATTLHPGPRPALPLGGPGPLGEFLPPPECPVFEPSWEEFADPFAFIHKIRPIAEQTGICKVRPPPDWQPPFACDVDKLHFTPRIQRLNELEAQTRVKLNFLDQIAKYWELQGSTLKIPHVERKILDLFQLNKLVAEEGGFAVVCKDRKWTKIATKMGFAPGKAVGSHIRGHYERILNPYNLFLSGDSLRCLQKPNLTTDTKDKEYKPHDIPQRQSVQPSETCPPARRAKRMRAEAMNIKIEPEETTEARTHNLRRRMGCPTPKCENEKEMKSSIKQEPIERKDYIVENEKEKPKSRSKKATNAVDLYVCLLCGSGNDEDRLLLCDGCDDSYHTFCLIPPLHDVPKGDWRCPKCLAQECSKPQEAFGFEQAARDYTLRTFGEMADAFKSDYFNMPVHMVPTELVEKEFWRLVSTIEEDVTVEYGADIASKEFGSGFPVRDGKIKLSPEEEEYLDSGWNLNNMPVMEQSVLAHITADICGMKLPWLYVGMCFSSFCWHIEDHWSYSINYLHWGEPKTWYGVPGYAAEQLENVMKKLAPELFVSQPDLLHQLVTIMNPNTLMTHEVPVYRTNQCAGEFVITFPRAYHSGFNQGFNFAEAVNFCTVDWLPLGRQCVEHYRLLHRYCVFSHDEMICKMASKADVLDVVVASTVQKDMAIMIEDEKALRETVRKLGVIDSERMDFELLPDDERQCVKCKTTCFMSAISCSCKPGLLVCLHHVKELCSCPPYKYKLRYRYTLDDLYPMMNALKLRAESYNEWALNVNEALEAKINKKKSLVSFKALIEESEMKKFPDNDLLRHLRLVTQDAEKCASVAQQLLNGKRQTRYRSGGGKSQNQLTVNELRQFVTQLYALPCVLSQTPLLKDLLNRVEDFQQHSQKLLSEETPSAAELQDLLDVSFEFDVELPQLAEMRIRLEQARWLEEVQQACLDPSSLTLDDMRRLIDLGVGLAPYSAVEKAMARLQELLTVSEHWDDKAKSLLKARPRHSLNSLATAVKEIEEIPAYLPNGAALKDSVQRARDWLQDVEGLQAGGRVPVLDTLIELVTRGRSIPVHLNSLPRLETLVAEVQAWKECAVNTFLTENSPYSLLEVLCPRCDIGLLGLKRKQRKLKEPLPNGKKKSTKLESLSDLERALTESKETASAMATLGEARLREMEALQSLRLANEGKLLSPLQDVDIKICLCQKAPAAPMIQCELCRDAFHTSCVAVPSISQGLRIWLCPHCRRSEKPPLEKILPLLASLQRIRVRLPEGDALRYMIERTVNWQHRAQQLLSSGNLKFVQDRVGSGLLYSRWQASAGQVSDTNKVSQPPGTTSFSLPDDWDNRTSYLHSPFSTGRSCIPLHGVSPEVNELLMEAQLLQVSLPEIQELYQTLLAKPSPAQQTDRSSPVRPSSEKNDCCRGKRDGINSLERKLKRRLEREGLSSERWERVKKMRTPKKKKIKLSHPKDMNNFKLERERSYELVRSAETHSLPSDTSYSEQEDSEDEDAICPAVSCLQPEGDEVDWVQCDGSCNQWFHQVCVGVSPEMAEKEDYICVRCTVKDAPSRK
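Measured: NADH fluorescence change, 30 min, RT. System: KDM5BΔAP 200 nM final, H3K4me3 peptide, α-KG, Fe(II), ascorbate, NAD⁺ plus FDH, pH 7.5 HEPES. Compounds: titrated, 10 min pre-incubation with enzyme.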
* hit, by the source's call; i = inactive. Only a selection was taken, and hits are over-represented in it overall. Potency is the fitted concentration of half-maximal effect.

SMILES | KDM5B inh
O=C(CSc1nnnn1C1CCCC1)NC(c1ccc(F)cc1)c1cccs1 (centres undefined) | i
COc1cc(C(=O)NC2CCN(c3cc(-c4ccccc4)[nH]n3)CC2)cc(OC)c1OC | i
Cc1cc(C(=O)NCC2(COc3cccnc3)C[C@@H](O)[C@@H](O)C2)no1 (some centres undefined) | i
Cc1ccc(C2=NN(C(=O)CNc3ccc(C(=O)N(C)C)cc3)C(c3ccco3)C2)cc1 (centres undefined) | i
Cc1[nH]c2cc3c(-c4ccccc4)cc(-c4ccccc4)nc3cc2c1C | i
Cc1ccc(C)c(-n2nc(-c3c(C)nc4scc(CC(=O)N5CCOCC5)n4c3=O)cc2C)c1 | 28µM*
Cc1ccsc1-c1nc(-c2nnn3c2COC(c2ccccc2Cl)C3)no1 (centres undefined) | i
CN1CCN(c2cc(N3CCCC(CN4CCCCC4)C3)nc(N)n2)CC1 (centres undefined) | i
CC(CNC(=O)c1cc(C2CC2)nc2ccccc12)c1ccccc1 (centres undefined) | i
O=C(NCC1Cn2cccc2C(=O)N1Cc1ccccc1)Nc1ccccc1F (centres undefined) | i
Cc1cc(C(=O)N2CCCn3cc(-c4ccccc4F)nc32)nn1C | i
CC1(C(=O)NCC2CC2)CCCc2cnc(Nc3ccccc3)nc21 (centres undefined) | i
NC(=O)c1ccc(NC(=O)c2cc(C3CC3)nc3ccccc23)cc1 | i
CSc1ccc(CNC(=O)CCc2conc2-c2cccc(C)c2)cc1 | i
O=C(c1cc(S(=O)(=O)N2CCCCC2)ccc1Cl)N1CCN(c2ccccn2)CC1 | i
CCOc1ccc(NC(=O)N2CCc3c(c4ccccc4n3C)C2)cc1 | 25µM*
Cc1noc(C)c1CN1CCNc2cc(Nc3ccccc3)ncc2C1 | i
COc1ccc(-c2[nH]nc3ncc(C(=O)NCC4CCOCC4)nc23)c(C)c1 | i
CC1(C)C(=O)Nc2ccccc2N1C(=O)COC(=O)c1cnccn1 | i
C#CCNC(=O)c1nc(-c2ccc(Cl)nc2)c2cnccn12 | 112µM*
CCCN1Cc2cccc(C(=O)Nc3cc(Cl)ccc3Cl)c2C1=O | i
COc1ccc(Cn2c3c(c(=O)n2Cc2ccccc2)CCN(C(=O)CCc2cccnc2)C3)cc1 | i
Cc1nc(CN2C(=O)OC3(CCN(C(=O)c4ccnn4C)CC3)C2(C)c2ccccc2)cs1 (centres undefined) | i
O=C(O)c1ccc(-c2cccc(C(F)(F)F)c2)cc1 | i
Cc1ccc(-c2cc3c(=O)n(CCNC(=O)c4cccc5[nH]ccc45)ccn3n2)cc1C | 28µM*
SMILES | KDM5B inh
COCc1cn(C[C@H]2C[C@@H](NCc3cccc4c3OCO4)[C@H](O)[C@@H]2O)nn1 | i
Cn1c(=O)c2c(nc(SCC(=O)N3CCOCC3)n2Cc2ccc(Cl)cc2Cl)n(C)c1=O | i
Cc1cc2cc(-c3c(C)noc3C)nc(Nc3ccn(C)n3)c2o1 | i
CCOC(=O)N1CCN(C(=O)CSc2ccc3nnc(CCNC(=O)c4ccc(OC)cc4)n3n2)CC1 | i
CCn1cc(S(=O)(=O)Nc2ccc(F)c(F)c2)cn1 | i
Cc1ccc(F)c(NC(=O)c2cc3c(N4CCSCC4)nc(C)cn3n2)c1 | 32µM*
CCc1noc(-c2ccn3c(CNC(=O)CCCc4ccccc4)nnc3c2)n1 | 7.1µM*
CN(C)C(=O)N1CCC2(CC1)CN(Cc1ccncc1)Cc1ccccc1O2 | i
COc1ccc(OC)c(S(=O)(=O)N2CCN(Cc3ccc(C(F)(F)F)cc3)CC2)c1 | i
O=C1Cc2c(-c3ccc(C(=O)N4CCOCC4)cc3)n[nH]c2CN1Cc1ccccc1 | i
O=C1C=C(c2ccccc2)CC(c2ccc(Br)cc2)C1 (centres undefined) | i
COC(=O)CNC(=O)c1cc(-c2ccccc2Cl)nc2ccc(Br)cc12 | i
O=C(NCCc1cccnc1)c1ccccc1F | i
CCOC(=O)CN1CCN(C(=O)CCc2cc3cc(OC)ccc3[nH]c2=O)CC1 | 32µM*
O=C(NC1CCCN(c2nc3ncccc3o2)C1)c1ccc(Cl)nc1 (centres undefined) | i
N#Cc1ccc(CN2CCCC3(COc4ccccc4C(=O)N3)C2)cc1 (centres undefined) | 35µM*
O=C(NCc1ccc(Cl)nc1)c1ccc2ccnn2c1 | 35µM*
O=C1Nc2ccccc2C12CCN(S(=O)(=O)c1cccs1)C2 (centres undefined) | i
NC(=O)NCCC(=O)N1CCc2onc(-c3cccc4ccccc34)c2C1 | 25µM*
COCCCNC(=O)c1c(C)noc1-c1cc(OC)cc(OC)c1 | i
O=C1NCC(c2ccc(Cl)cc2)Cc2[nH]c(-c3ccc(O)cc3)nc21 (centres undefined) | 25µM*
COc1ccccc1N1CCN([C@@H]2[C@H](O)[C@H](CO)O[C@@H]2CNS(=O)(=O)c2ccc(Cl)cc2)CC1 | i
CCCCCNC(=O)Cc1cccs1 | i
Cc1cccc(Cn2cnc3c2c(=O)n(C)c(=O)n3C)c1 | i
CCCOCCNC(=O)c1c(C)noc1-c1cccs1 | 25µM*
SMILES | KDM5B inh
CC(C)CNc1ccc2c(n1)C(C)(C(=O)NC1CC1)CN(Cc1ccccc1)C2 (centres undefined) | i
CCOc1ccc(C2Cn3nnc(-c4nc(C)no4)c3CO2)cc1 (centres undefined) | i
CCCNC(=O)NC(=O)CSc1nc(-c2ccco2)nc2ccccc12 | i
Cc1cccc(-c2nc3ccccc3c(=O)n2CCCN2CCOCC2)c1 | i
O=C(Cc1ccc(Cl)cc1)N1CCN(c2ccccc2O)CC1 | i
CCc1c(C)nc2c(Cl)cccc2c1Cl | i
O=C(Nc1cccc(Br)c1)c1cc(-c2cccnc2)nc2ccccc12 | i
O=C(c1ccc(Cl)s1)N1CCCC2(C1)Nc1cccnc1NC2=NC1CCCC1 (centres undefined) | 28µM*
CC(=O)Nc1ccc(C(=O)N2CCC3(CC2)CN(C(=O)NC(C)C)Cc2ccccc2O3)cc1 | i
COC[C@@H]1CN(c2ncccn2)C[C@H]1C(=O)NCc1c(C)n[nH]c1C | 28µM*
CC(CC(=O)Nc1ccc(F)cc1)S(=O)(=O)c1ccc2c(c1)CCN2C(=O)C1CC1 (centres undefined) | i
Cc1c(Cl)cccc1NC(=O)CSc1ncnc2ccccc12 | i
Cc1ccccc1C(=O)NC(C)c1nc(-c2ccccc2Cl)no1 (centres undefined) | i
COCCNc1ncnc2onc(-c3ccc(F)cc3)c12 | i
CCCCn1nc(C(=O)Nc2cccc(C)c2C)c2ccccc2c1=O | i
CO/N=C(\C(=O)O)c1cn2ccsc2n1 | i
CCOC(=O)c1cc(-c2cccs2)nc2c1c(C)nn2-c1ccccc1 | i
CC1C(=O)Nc2ccc(-c3csc(NC4CCCC4)n3)cc21 (centres undefined) | i
Cc1cc(C(=O)NCC2Cn3cccc3CN2C)nn1C (centres undefined) | 25µM*
O=C(Cn1nnc(-c2ccc(Cl)cc2)n1)NCc1ccc(F)cc1 | i
COc1ccc(C(=O)N(CCCN(C)C)c2nc3ccc(Cl)cc3s2)cc1OC | i
Cn1ccc2ccc(C(=O)N3CCN(CCOc4ccccc4)CC3)cc21 | 28µM*
COCCN1C(=O)CSC12CCN(C(=O)NCc1ccccc1)CC2 | i
